The first test has as its target RNF167. In words: pooled miR-30 sensor sort-seq; sequence = guide strand. The settings on record: shRNA.
Regarding TTTGGTAAGTCGATTCCGCTGG, the sensor-assay potency score (higher = more potent) came to 0.435.

Regarding TTGTGTACTACAGCGGCACCAT, the sensor-assay potency score (higher = more potent) is -0.0886.

TTCCTCACTATTCCACACCATG yielded a sensor-assay potency score (higher = more potent) of -1.35.

TCACATTGTGTACTACAGCGGC gave a sensor-assay potency score (higher = more potent) of -0.461.

TACAACGAGCTATCATTACTGC: the sensor-assay potency score (higher = more potent) is -0.205.

The sequence TACTCGGAGCTTCTCTCCCCAA displayed a sensor-assay potency score (higher = more potent) of -1.19.

In turn, ATGTGTAGGAATCTGTTTCAGT yielded a sensor-assay potency score (higher = more potent) of -0.804.

For the sequence AAGACTGACCCATTGACCGGGG, the sensor-assay potency score (higher = more potent) is -0.25.

In the case of TTGGTAAGTCGATTCCGCTGGA, the sensor-assay potency score (higher = more potent) was 0.395.

With TTCCTCTTGGTCTTCGTCCCCA, the sensor-assay potency score (higher = more potent) is -0.474.

In turn, TTCCGGGTCTGAGTGAGCCAGG registered a sensor-assay potency score (higher = more potent) of -1.12.

The target in a further test is RNF170. Described as above. The settings on record: shRNA.
The sequence ATGCAATCTCAGAACATCCTGA came in with a sensor-assay potency score (higher = more potent) of -0.378.

In turn, ATTCTCTCCATAATAGATCTGG registered a sensor-assay potency score (higher = more potent) of -0.226.

Consider TTATCATATAGGTACCTGCTGA, for which the sensor-assay potency score (higher = more potent) was -0.705.

In the case of TATATTATCATATAGGTACCTG, the sensor-assay potency score (higher = more potent) was -0.52.

In the case of TTCCAGACAACATAGAATCAAG, the sensor-assay potency score (higher = more potent) was -0.928.

Take TAGATCCATAATTCTCTCCATA: the sensor-assay potency score (higher = more potent) was -0.793.

For the sequence TAAGATAGAAAAAAGCTCCCAT, the sensor-assay potency score (higher = more potent) was 0.565.

TTAATCTAAGTAATTCTGGGGA displayed a sensor-assay potency score (higher = more potent) of 0.33.

TATAACTGAATCATCATCCAGT displayed a sensor-assay potency score (higher = more potent) of 0.606.

Consider TAATTAATCTAAGTAATTCTGG, for which the sensor-assay potency score (higher = more potent) is -0.536.

For TACATTAGCTCAGATATCCTAG, the sensor-assay potency score (higher = more potent) was 0.22.

TAATATTAGAACTTCAAACATG gave a sensor-assay potency score (higher = more potent) of -0.991.

Another test deals with RNF19A. The test is described as above. Particulars: shRNA.
In the case of TTGTCGAGCAGCATCACAGGTC, the sensor-assay potency score (higher = more potent) was 0.0826.

Sequence TACATCTGCTTGTACTTCCAAC displayed a sensor-assay potency score (higher = more potent) of -0.763.

On to TAACATAATAGGAACACCGATA, for which the sensor-assay potency score (higher = more potent) is -0.784.

As for TACAGTGGTAGCAAAACTCTGT, the sensor-assay potency score (higher = more potent) turned out to be 0.121.

Take TTTGTGCTTTGAAACATCCTTG: the sensor-assay potency score (higher = more potent) was 0.0546.

For TTTTGTAATACTTATAACCTAA, the sensor-assay potency score (higher = more potent) is -0.606.

As to TCTGCTTGTACTTCCAACCTGT, the sensor-assay potency score (higher = more potent) worked out at 0.605.

Sequence TTATATAAGCAGCACATCGTGG had a sensor-assay potency score (higher = more potent) of -0.73.

TTTGTTGTTCTAACAACTGTGC yielded a sensor-assay potency score (higher = more potent) of -0.162.

On to TATATTTAGAGATAAAACCTAT, for which the sensor-assay potency score (higher = more potent) was -0.374.

TTGGGTTGTGTCTTGCTTCTGC returned a sensor-assay potency score (higher = more potent) of 0.712.

Take ATTTCTTTCATACACAACCAAC: the sensor-assay potency score (higher = more potent) was -1.69.

In another test the target is RNF219. Described as above. Particulars: shRNA.
Take TTGATCTGTGACTCCAAGCTGA: the sensor-assay potency score (higher = more potent) was 0.034.

In turn, TCTGTCTGAAACAAGCAGCTTG showed a sensor-assay potency score (higher = more potent) of -0.169.

In the case of TAAACAATCTATTTCGTCCTCA, the sensor-assay potency score (higher = more potent) was 0.474.

Sequence TCTGTTATCAACTTCAGCCTTC had a sensor-assay potency score (higher = more potent) of 0.456.

For TTCACTTGAATTTTTTAGCTGT, the sensor-assay potency score (higher = more potent) was 0.783.

Values taken from the OligoGym collection.
Also: reference of the scale not given here.
